Only some compounds are listed: those with a hit (about 4% of all), similar ones and a draw of the others.
D1 PAM – human D1 dopamine receptor positive modulation; HEK293 TREx D1 cells, calcium flux, dopamine EC20 potentiation; AID 504651; P21728; potentiation, % at 10 µM; 0.036% of 360,000 active; in the data active = potentiation above about 30%; also: 0% is about no effect
Target sequence (P21728 whole entry, looked up): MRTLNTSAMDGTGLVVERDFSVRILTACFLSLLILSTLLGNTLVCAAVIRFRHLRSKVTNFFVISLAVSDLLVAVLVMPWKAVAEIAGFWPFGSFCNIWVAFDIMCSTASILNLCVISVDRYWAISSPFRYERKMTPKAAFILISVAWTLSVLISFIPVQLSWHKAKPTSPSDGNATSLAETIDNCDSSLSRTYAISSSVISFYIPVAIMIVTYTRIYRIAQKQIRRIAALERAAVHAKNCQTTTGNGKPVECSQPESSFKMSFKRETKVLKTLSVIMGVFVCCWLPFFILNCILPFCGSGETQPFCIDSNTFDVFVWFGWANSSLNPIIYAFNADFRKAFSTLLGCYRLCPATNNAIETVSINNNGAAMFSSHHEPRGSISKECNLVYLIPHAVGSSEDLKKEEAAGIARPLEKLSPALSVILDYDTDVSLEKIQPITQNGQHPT
GRP78 ERSR act – ER stress response induction in glioma; U87-MG GRP78 promoter luciferase reporter, 16 h; AID 602332; Potency, µM, for inactives: top-dose activation, most hits filed as activators; 0.02% of 420,000 active; active = well fitted activation curve with a large enough effect; inconclusive = small, poorly fitted or top-dose-only effect; inactive = no such curve, though single readings can be large or run the other way; also: potency is read from the fitted curve at half-maximal effect; series mostly up to about 76 µM; % of control where 0% means no effect; nearly all actives have a fitted effect of over 35% in size
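Stably transfected U87-MG human glioma cells carrying a GRP78-based luminescent sensor were seeded at 1000 cells/well, pin-dosed with compounds and incubated 16 h. Luciferase reagent was then added, and end-point luminescence was read after 10 min at room temperature.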
TRHR enhancer – allosterically enhances the human TRH receptor. 0.66% of 360,000 active. TRHR cells, fluo-8 calcium fluorescence, EC20 TRH enhancement. P34981. enhancement, % at 2 µM. AID 493056; in the data active = enhancement above about 30%; also: 0% is about no effect
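Enhancer read-out: after compound pinning and an initial kinetic agonist-mode read, an EC20 of TRH (10 nM final) was injected and fluo-8 calcium signal (Ex 480/Em 530) followed at 1 s/cycle for 100 cycles in TRHR-expressing cells.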
TRHR agonist – TRH receptor (human) agonism; TRHR cells, calcium flux fluo-8, FDSS agonist mode; activation, % at 2 µM; 0.18% of 360,000 active; also: 0% is about no effect
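Steps: seed TRHR cells overnight; add fluo-8 no-wash Ca dye, RT 30 min–1.5 h; record 10 s baseline; pin-transfer compounds; monitor fluorescence 1 cycle/s for the agonist window. Calcium increases flag candidate agonists.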
D1 antag – blocks dopamine activation of the human D1 receptor; HEK293 TREx D1 cells, calcium flux, dopamine EC80; active compounds read low; 3.2% of 360,000 active; activity change, negative = inhibition, % at 10 µM; P21728; AID 504652; in the data active = activity change below about -30%; also: % is scaled to controls: 0 for no effect and ±100 for the full control effect
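Antagonism measured as reduced calcium response to an EC80 dopamine addition following 180 s compound pre-read; cells were inducible HEK293 Trex D1 plated overnight at 30 C, read kinetically at 1 cycle/sec.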
D1 agonist – activates the human D1 dopamine receptor; HEK293 T-REx D1 cells, calcium flux, agonist mode; activation, % at 2 µM; P21728; 1% of 360,000 active; also: 0% is about no effect
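Inducible HEK293 T-REx D1 cells, force-coupled to calcium signalling, were plated at 4000 cells/well with tetracycline and held overnight at 30 C. After no-wash calcium dye loading, compound-evoked calcium rise over 180 s flagged agonists.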
An asterisk follows results filed as active; ? = inconclusive; . = not tested or not shown. Rule as the data show it, unless noted: active = activation above about 30%; inactive = the rest.

SMILES	D1 PAM	GRP78 ERSR act	TRHR enhancer	TRHR agonist	D1 antag	D1 agonist
COc1ccccc1NC(=O)c1ccc(CSc2ncccn2)cc1	-0.9	.	3.4	-0.2	9.5	2.4
Cc1ccc(-n2c(N)c(-c3nc4ccccc4n3C)sc2=S)cc1	-5.7	2.6%	-3.9	0.1	-4.5	-2.5
CCN(CC)C1=CC2=CC(=C(C#N)C#N)CCC2CC1 (stereo unspecified)	-10.2	-4.5%	3.8	0.4	-82.2*	487.2*
Cc1ccc(-c2nc(SCC(=O)Nc3cc(C)on3)c3c(=O)n(C)c(=O)n(C)c3n2)cc1	0.6	-2.1%	-1.4	-1.2	7.8	1.4
O=C(Nc1nnc(SCc2ccccc2)s1)C1=COCCO1	-3.7	-4.5%	-5.5	1.2	-4.1	4.1
Cc1ccccc1Nc1cccc2nonc12	-6.6	-4.3%	-2.6	9.5	-4.9	40.3*
Cc1ccc(CN2C3CCCC2CC(NC(=O)c2ccc(F)cc2)C3)cc1 (stereo unspecified)	-12.3	-3.9%	-1.2	0.8	-44.8*	8.4
COc1ccc([C@H]2CC(=O)C=C(c3ccc(NC(C)=O)cc3)C2)cc1OC	-2.5	-3.4%	6.0	0.2	.	0.4
CC(Oc1ccc(Br)cc1)C(=O)O/N=C(\N)c1ccncc1 (stereo unspecified)	-6.7	0.6%	4.0	0.0	-11.7	13.9
Cc1ccc(-n2ncc(C(=O)Nc3ccc4c(c3)OCCO4)c2C2CCN(C(=O)OC(C)(C)C)CC2)cc1	-4.5	-6.0%	31.3*	1.6	-12.0	1.4
COc1ccc(Br)cc1S(=O)(=O)N1CCCC1	-9.5	-3.3%	-3.0	-0.4	-36.4*	-1.8
CCOC(=O)c1sc(Nc2cccc(C)c2C)nc1C	2.9	.	7.9	-0.3	18.5	31.2*
CC(=O)NC1CCCc2c1cnn2-c1ccc(C(C)(C)C)cc1 (stereo unspecified)	-1.3	-4.1%	3.5	0.3	-7.5	0.1
C/C(CCc1ccc2c(c1)OCO2)=N\N=C1\NC(=O)CC(C(=O)Nc2ccccc2F)S1 (stereo unspecified)	-2.3	-6.4%	23.4	-0.1	0.7	1.3
Cc1ccccc1NC(=O)c1cc(N)ccc1N1CCCCC1	-15.3	0.9%	-17.6	2.7	-54.7*	-1.6
C/C(=N\OCC(=O)OCC(=O)N(Cc1ccccc1)C(C)(C)C)c1ccc2c(c1)OCO2	-9.6	-1.6%	-4.8	1.3	-36.1*	24.9
COc1ccc(CNS(=O)(=O)CCNCCc2ccccc2)cc1	.	17.2%	.	.	.	.
CCOc1ccc(CN2CCN(Cc3cnc(-c4ccccc4)s3)CC2CCO)cc1 (stereo unspecified)	-2.9	-2.8%	1.3	-0.7	-10.4	61.4*
Cc1ccccc1OCc1nc2ccc(S(=O)(=O)N3CCOCC3)cc2[nH]1	-7.7	-1.9%	1.6	0.8	-15.2	2.1
CCN(CC(=O)NCCc1ccccc1)S(=O)(=O)c1ccc(Br)cc1	-0.8	-1.1%	-0.1	0.6	-37.2*	5.8
COc1cccc(-c2nc(NCCN3CCOCC3)c3ccccc3n2)c1	.	0.1%	.	.	.	.
CCN1CCN(C(=O)N[C@H](C(=O)N[C@@H]2C(=O)N3[C@@H](C(=O)O)C(C)(C)S[C@@H]23)c2ccccc2)C(=O)C1=O	.	-2.3%	.	.	.	.
C=CCSc1nnc(N2C(=O)C(O)=C(C(=O)c3ccco3)C2c2ccccc2F)s1 (stereo unspecified)	-1.8	6.1%	0.8	12.1	15.3	26.7
CCC1CCCCN1C(=O)CSc1nnc(CNC(=O)c2c(F)cccc2Cl)o1 (stereo unspecified)	-1.8	0.3%	0.7	0.2	-2.2	3.2
Cc1cc(NS(=O)(=O)c2ccc(NC(=O)COc3ccc(Cl)cc3)cc2)nc(C)n1	0.2	-1.8%	-7.8	0.3	4.8	1.2
SMILES	D1 PAM	GRP78 ERSR act	TRHR enhancer	TRHR agonist	D1 antag	D1 agonist
CC(=O)c1cnc2c(-c3ccccc3)c(-c3ccccc3)nn2c1C	2.0	-0.9%	2.8	1.2	2.8	1.4
CCOc1ccc2nc(N3CCC(C(=O)NCCCN4CCOCC4)CC3)sc2c1	0.8	2.3%	-1.7	-0.1	3.9	1.1
O=C(NCCc1nnc2n1CCN(Cc1ccc(F)cc1)CC2)c1ccco1	.	-0.5%	.	.	.	.
CCN1CCC(N(Cc2ccc3c(c2)OCO3)C(=O)Nc2cc(Cl)ccc2C(=O)OC)CC1	-2.6	-6.3%	0.2	1.7	-9.4	48.7*
CC(=O)NC12CC3CC(C1)CC(C(=O)N1CCN(S(=O)(=O)c4cccc(C(F)(F)F)c4)CC1)(C3)C2	-10.2	0.5%	8.5	-0.2	-28.5	38.2*
CC(C)(C)n1ncc2c(=O)n(Cc3ccc(Cl)c(OC(F)(F)F)c3)cnc21	.	-2.3%	.	.	.	.
Cc1cccc(-n2c(N)c(-c3nc4ccccc4n3C)c3nc4ccccc4nc32)c1	2.5	-1.0%	0.3	12.9	2.9	59.6*
Cc1nc(NS(=O)(=O)c2ccccc2)sc1NC(=O)OC(C)C	-4.7	-3.4%	5.7	-0.5	-0.8	1.9
Cc1ccccc1OCC(=O)NNC(=O)Cc1ccc(S(=O)(=O)N2CCOCC2)s1	-4.8	-3.0%	-0.7	0.1	-38.3*	-1.0
Cc1cccc(OCCCCn2c(C3CC(=O)N(c4ccc(C)cc4C)C3)nc3ccccc32)c1 (stereo unspecified)	-0.6	-8.1%	2.6	1.4	-0.7	14.1
Cc1ccc(C(NC(=O)N2CCOCC2)=C(Cl)Cl)cc1F	-2.0	-5.3%	1.8	-2.6	-37.3*	-0.6
Cc1c(C(=O)Nc2ccc(S(=O)(=O)N(C)C3CCN(C)CC3)cc2)oc2ccccc12	-5.5	-2.4%	-2.4	0.8	-29.6	32.2*
CN(C)CCCN1c2ccccc2CCc2ccc(Cl)cc21	-3.1	-3.6%	3.2	4.2	-96.3*	35.8*
Cc1ccc(S(=O)(=O)N2CCOCC2)cc1NC(=O)COC(=O)c1cccnc1Cl	-5.5	-3.4%	0.4	0.2	-64.2*	4.4
Cc1cc(C)cc(N2C(=O)CC(n3nc(C)cc3C)C2=O)c1 (stereo unspecified)	-8.1	-2.4%	10.5	0.6	-42.7*	2.6
COc1cc(OC)cc(C(=O)Nc2ccc(C(=O)c3ccncc3)cc2)c1	-2.0	0.7%	1.0	-0.2	-38.3*	5.0
Cc1ccc(CNC(=O)C2CCC(=O)N2Cc2ccccc2Cl)cc1 (stereo unspecified)	-2.0	1.0%	5.4	0.1	-3.9	2.9
Cc1ccc(/C=N/N2CCN(c3ccc(Cl)cc3)CC2)o1	-1.0	0.1%	8.0	0.2	-48.2*	0.9
